Where “and” joins values, the source holds several entries; their conditions need not be identical. Identical values can stand only once. Out of some 5,500 compounds screened, about 2,000 (36%) were called active. Another 18% or so got no clear call; they are omitted. Cut-off read from the data, not from the text of the source: active = normalized growth mostly below about 0.91 (no sharp cut-off); inconclusive = no clear call, values can overlap the other calls; inactive = mostly above about 0.92. Some of the results follow.
Assay: chemical genetic growth profiling, strain panel (AID 1159580);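 note: tested at 20 µM; growth read once vehicle control cultures reached saturation at 30 °C; 1 = growth at the plate median or of vehicle wells; lower values mean less growth of the strain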
Details: S. cerevisiae deletion strains, growth OD

Measured: normalized growth

CCn1nc(C(=O)O)c(=O)c2cc3c(cc21)OCO3
inactive: locus YAL013W, strain DEP1, hits give low values 1.01 | locus YAL021C, strain ccr4, hits give low values 1 | locus YAL026C, strain drs2, hits give low values 0.999 | locus YAL030W, strain snc1, hits give low values 1.01 | locus YAL040C, strain CLN3, hits give low values 0.955 | locus YBL061C, strain skt5, hits give low values 1.02 | locus YBR009C, strain hhf1, hits give low values 0.989 | locus YBR021W, strain FUR4, hits give low values 1.03 | locus YBR023C, strain chs3, hits give low values 1.03 | locus YBR171W, strain sec66, hits give low values 1 | locus YBR229C, strain ROT2, hits give low values 1.01 | locus YBR231C, strain swc5, hits give low values 1.03 | locus YBR279W, strain paf1, hits give low values 1 | locus YCL011C, strain gbp2, hits give low values 0.987 | locus YCL016C, strain dcc1, hits give low values 0.99 | locus YCL029C, strain bik1, hits give low values 1.01 | locus YCL069W, strain vba3, hits give low values 1.01 | locus YCR088W, strain abp1, hits give low values 1 | locus YDL005C, strain med2, hits give low values 0.998 | locus YDL035C, strain GPR1, hits give low values 1 | locus YDL040C, strain nat1, hits give low values 1.01 | locus YDL074C, strain BRE1, hits give low values 1.04 | locus YDL101C, strain DUN1, hits give low values 1.01 | locus YDL134C, strain PPH21, hits give low values 1 | locus YDL185W, strain tfp1, hits give low values 1.03 | locus YDL192W, strain arf1, hits give low values 1.03 | locus YDR001C, strain nth1, hits give low values 0.996 | locus YDR069C, strain doa4, hits give low values 1.02 | locus YDR101C, strain arx1, hits give low values 0.992 | locus YDR137W, strain rgp1, hits give low values 0.949 | locus YDR150W, strain NUM1, hits give low values 1.01 | locus YDR159W, strain sac3, hits give low values 0.959 | locus YDR162C, strain NBP2, hits give low values 1.01 | locus YDR195W, strain ref2 1.01 | locus YDR297W, strain sur2, hits give low values 1.01 | locus YDR318W, strain mcm21, hits give low values 1.02 | locus YDR334W, strain swr1, hits give low values 1 | locus YDR335W, strain msn5, hits give low values 1.01 | locus YDR363W, strain ESC2, hits give low values 0.967 | locus YDR388W, hits give low values 1.02 | locus YDR392W, strain spt3, hits give low values 0.987 | locus YDR502C, strain sam2, hits give low values 1.02 | locus YEL003W, strain gim4, hits give low values 1.02 | locus YEL037C, strain rad23, hits give low values 1.01 | locus YEL061C, strain CIN8 (second series), hits give low values 1.01 | locus YEL061C, strain CIN8, hits give low values 1.01 | locus YER002W, strain NOP16, hits give low values 1.02 | locus YER015W, strain faa2, hits give low values 1.02 | locus YER016W, strain bim1, hits give low values 0.996 | locus YER110C, hits give low values 1.02 | locus YER111C, strain swi4, hits give low values 1 | locus YER155C, strain BEM2 (second series), hits give low values 1.06 | locus YER155C, strain BEM2, hits give low values 0.999 | locus YER167W, strain BCK2, hits give low values 0.993 | locus YFR010W, strain ubp6, hits give low values 1.03 | locus YGL078C, strain dbp3, hits give low values 1.01 | locus YGL086W, strain mad1, hits give low values 1 | locus YGL167C, strain pmr1, hits give low values 1.03 | locus YGL173C, strain kem1, hits give low values 1.01 | locus YGL227W, strain vid30, hits give low values 1.01 | locus YGL240W, strain doc1, hits give low values 1.03 | locus YGL248W, strain PDE1, hits give low values 1.03 | locus YGL253W, strain hxk2, hits give low values 1.01 | locus YGR078C, strain PAC10, hits give low values 1.02 and 1.01 | locus YGR135W, strain pre9, hits give low values 1.04 | locus YGR252W, strain gcn5, hits give low values 1.05 | locus YHR013C, strain ard1, hits give low values 1 | locus YHR027C, strain rpn1, hits give low values 1.01 | locus YHR030C, strain SLT2, hits give low values 1.01 and 0.999 | locus YHR079C, strain IRE1 (second series), hits give low values 1.01 | locus YHR079C, strain IRE1, hits give low values 0.999 | locus YHR094C, strain hxt1, hits give low values 1.01 | locus YHR129C, strain ARP1, hits give low values 1 | locus YHR142W, strain chs7, hits give low values 1.01 | locus YHR200W, strain rpn10, hits give low values 1.03 | locus YIL066C, strain RNR3, hits give low values 1.01 | locus YIL073C, strain SPO22, hits give low values 1.04 | locus YIL125W, strain kgd1, hits give low values 1.01 | locus YIR030C, strain dcg1, hits give low values 1.01 | locus YJL092W, strain hpr5, hits give low values 1.02 | locus YJL095W, strain BCK1 (second series), hits give low values 1.02 | locus YJL095W, strain BCK1, hits give low values 1.04 and 0.983 | locus YJL115W, strain asf1, hits give low values 1.01 | locus YJL129C, strain trk1, hits give low values 1.02 | locus YJL134W, strain LCB3, hits give low values 1.01 | locus YJL154C, strain vps35, hits give low values 1.02 | locus YJL164C, strain tpk1, hits give low values 1 | locus YJL166W, strain qcr8, hits give low values 1.05 | locus YJL168C, strain set2, hits give low values 1.02 | locus YJL187C, strain SWE1 (second series), hits give low values 1.03 | locus YJL187C, strain SWE1, hits give low values 1.02 | locus YJR043C, strain POL32, hits give low values 0.999 | locus YJR066W, strain TOR1, hits give low values 0.974 | locus YJR075W, strain HOC1, hits give low values 1.03 | locus YKL009W, strain mrt4, hits give low values 1.03 | locus YKL068W, hits give low values 0.999 | locus YKL085W, strain MDH1 (second series), hits give low values 1.03 | locus YKL085W, strain MDH1, hits give low values 1.03 | locus YKL160W, strain elf1, hits give low values 1.02 | locus YKR001C, strain vps1, hits give low values 1 | locus YKR026C, strain gcn3, hits give low values 0.993 | locus YKR091W, strain srl3, hits give low values 1.02 | locus YLL001W, strain dnm1, hits give low values 1.02 | locus YLL026W, hits give low values 1 | locus YLL041C, strain sdh2, hits give low values 1.01 | locus YLR027C, strain aat2, hits give low values 1 | locus YLR039C, strain RIC1, hits give low values 0.967 | locus YLR058C, strain SHM2, hits give low values 1.02 | locus YLR102C, strain apc9, hits give low values 1.01 | locus YLR113W, strain HOG1, hits give low values 1 | locus YLR221C, strain rsa3, hits give low values 1.02 | locus YLR258W, strain gsy2, hits give low values 1.01 | locus YLR262C, strain YPT6 (second series), hits give low values 0.964 | locus YLR262C, strain YPT6, hits give low values 0.978 | locus YLR268W, strain sec22, hits give low values 1.02 | locus YLR320W, strain mms22, hits give low values 1 | locus YLR330W, strain CHS5, hits give low values 1.01 | locus YLR342W, strain FKS1 (second series), hits give low values 1.01 | locus YLR342W, strain FKS1, hits give low values 1.02 | locus YLR357W, strain rsc2, hits give low values 1.02 | locus YLR370C, strain arc18, hits give low values 1.02 | locus YLR371W, strain rom2, hits give low values 1.01 | locus YLR384C, strain iki3, hits give low values 1.01 | locus YLR418C, strain cdc73, hits give low values 1.07 | locus YML016C, strain PPZ1, hits give low values 1.01 | locus YML032C, strain rad52, hits give low values 1.03 | locus YML120C, strain ndi1, hits give low values 1 | locus YML124C, strain tub3, hits give low values 1.02 | locus YMR058W, strain fet3, hits give low values 1.01 | locus YMR078C, strain ctf18, hits give low values 1.02 | locus YMR125W, strain sto1, hits give low values 1.02 | locus YMR129W, hits give low values 1.01 | locus YMR205C, strain PFK2, hits give low values 1.02 | locus YMR223W, strain ubp8, hits give low values 1.03 | locus YMR231W, strain pep5, hits give low values 1.01 | locus YMR307W, strain GAS1, hits give low values 1.06 | locus YNL067W, strain RPL9B, hits give low values 1.03 | locus YNL071W, strain lat1, hits give low values 1 | locus YNL153C, strain GIM3, hits give low values 1.02 | locus YNL175C, strain NOP13, hits give low values 0.997 | locus YNL183C, strain NPR1, hits give low values 0.928 | locus YNL197C, strain WHI3, hits give low values 0.994 | locus YNL209W, strain ssb2, hits give low values 1 | locus YNL224C, strain SQS1, hits give low values 0.99 | locus YNL233W, strain BNI4, hits give low values 1.02 | locus YNL248C, strain rpa49, hits give low values 0.952 | locus YNL250W, strain rad50, hits give low values 1.02 | locus YNL271C, strain bni1, hits give low values 1.02 | locus YNL298W, strain CLA4, hits give low values 1.02 | locus YNL307C, strain MCK1, hits give low values 1.03 | locus YNL322C, strain KRE1 (second series), hits give low values 1.01 | locus YNR049C, strain mso1, hits give low values 1.01 | locus YNR052C, strain pop2, hits give low values 1.01 | locus YOL012C, strain htz1 1.6 | locus YOL147C, strain pex11, hits give low values 1.01 | locus YOR001W, strain rrp6, hits give low values 1.03 | locus YOR061W, strain CKA2, hits give low values 1.01 | locus YOR069W, strain VPS5, hits give low values 1.01 | locus YOR070C, strain gyp1, hits give low values 1 | locus YOR080W, strain dia2, hits give low values 1.03 | locus YOR083W, strain WHI5 (second series), hits give low values 0.976 | locus YOR083W, strain WHI5, hits give low values 1.05 | locus YOR106W, strain vam3, hits give low values 1.02 | locus YOR136W, strain idh2, hits give low values 1.02 | locus YOR144C, strain elg1, hits give low values 1.01 | locus YOR184W, strain ser1, hits give low values 1.03 | locus YOR231W, strain MKK1, hits give low values 1 | locus YOR265W, strain rbl2, hits give low values 1 | locus YOR270C, strain vph1, hits give low values 1.02 | locus YOR290C, strain snf2, hits give low values 1 | locus YOR316C, strain cot1, hits give low values 1.02 | locus YPL051W, strain arl3, hits give low values 1.02 | locus YPL055C, strain LGE1, hits give low values 1.04 and 1.01 | locus YPL078C, strain atp4, hits give low values 1.03 | locus YPL106C, strain sse1, hits give low values 0.989 | locus YPL240C, strain hsp82, hits give low values 0.999 | locus YPL241C, strain CIN2, hits give low values 1.01 | locus YPL256C, strain CLN2, hits give low values 0.998 | locus YPR119W, strain clb2, hits give low values 1.02 | locus YPR141C, strain kar3, hits give low values 1.01 | locus YPR163C, strain tif3, hits give low values 1.02 | locus YPR167C, strain met16, hits give low values 1.01 | strain wtn01, hits give low values 1.02
